Assay results taken from PubChem BioAssay (NCATS).
Records with an inconclusive call do not appear. Entries that show only a call come without a potency. A structure can be active in one record and inactive in another. Calls of active or inactive are those of the source. Unless noted, the call rests on the fitted dose curve; in most records, active means well fitted curve in the direction sought with a large enough effect; inconclusive means small, poorly fitted or top-dose-only effect, or another doubt; inactive means no such curve, though single readings can be large; an effect the other way counts as inactive or inconclusive. Starred links: 1 amine or outer side, 2 acyl side, 3 side chain; linkers in the order of their positions; H or OH if unused. Positions of bridges follow the written chain, without caps; N, C: chain ends. Non-standard residues stand in square brackets, D forms with d. Residues, ends and D or L forms follow the SMILES beside them. ξ: configuration not given here. *: point of attachment. X3 = C[C@@H](Oc1ccc([C@H](N[*:1])C(=O)[*:2])cc1)[C@]1(/C=C\C(=O)[*:3])CO1; d(aIle) = CC[C@H](C)[C@@H](N)C(=O)O; X2 = CC(C)[C@@H](O)C(C)C(=O)*; ξNMeF = CNC(Cc1ccccc1)C(=O)O; ξT = CC(O)C(N)C(=O)O; ξS = NC(CO)C(=O)O

What was measured:
[1] = OV-KATE Cancer Cell Toxicity qHTS against the NCATS CANVASS Library (AID 1347345); further: potency means the concentration at half of the fitted maximal effect
Procedure, shortened: (§1)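 Following a 4 h pre-incubation of 1000 seeded cells, compounds were pinned in an 11-pnt dilution series and left for 72 h; viability then came from CellTiter-Glo.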

[2] = A2780 Cisplatin Sensitive Ovarian Cancer Cell Toxicity qHTS against the NCATS CANVASS Library (AID 1347353); further: nearly all actives have a fitted effect of over 60% in size; further: potency means the concentration at half of the fitted maximal effect
Procedure, shortened: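 A2780 cisplatin-sensitive cells (750 per well) were seeded, left 4 h at 37 °C, then pin-dosed in an 11-point series. After 72 h at 37 °C/5% CO2, viability was measured as ATPLite luminescence.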

[3] = SDT Cancer Cell Toxicity qHTS against the NCATS CANVASS Library (AID 1347365); further: nearly all actives have a fitted effect of over 60% in size; further: potency means the concentration at half of the fitted maximal effect
Procedure, shortened: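 SDT canine glioma cells (500 cells/well) were exposed to compounds in an 11-point series for 72 hr at 37C, 5% CO2; viability was read as ATP content by CellTiterGlo luminescence.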

[4] = qHTS for ATAD5 Antagonist screened against the NCATS CANVASS Library (AID 1347370); further: nearly all actives have a fitted effect of over 65% in size; further: potency means the concentration at half of the fitted maximal effect;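 on activity change, negative = inhibition: HEK293T cells carrying an ATAD5 luciferase reporter co-treated with 10 µM 5-fluorouridine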
Procedure, shortened: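 HEK293T cells with a stably integrated ATAD5-controlled luciferase reporter were exposed to compounds (11-pt) alongside 10 uM 5-fluorouridine as ATAD5 stabilizer for 16hr at 37C. Viability was read by CellTiter-Fluor fluorescence, then ATAD5 by luminescence.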

[5] = Secretion counterscreen for inhibitors of the SERCaMP assay screened against the NCATS CANVASS Library (AID 1347390);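 further: light from luciferase secreted into medium read as a measure of general secretion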; further: potency means the concentration at half of the fitted maximal effect
Procedure, shortened: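 SH-SY5Y cells expressing constitutively secreted GLuc, 1000 cells/well, attached 4 h at 37C, then exposed to compounds (0.001 - 77 uM, 11-pnt series) for 20 h. Coelenterazine added; luminescence read to flag secretory-pathway interferers.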

[6] = qHTS for activators of Nrf2/ARE signaling pathway screened against the NCATS CANVASS Library (AID 1347391); further: nearly all actives have a fitted effect of over 60% in size; further: potency means the concentration at half of the fitted maximal effect
Procedure, shortened: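 ARE-bla HepG2 beta-lactamase reporter cells, 2000 cells/well, were preincubated 5 h, then exposed to compounds (11-point series) for 16 h at 37C. CCF4 fluorescence (ex 405, em 460/530 nm) after 2 h at room temperature.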

[7] = OV-SAHO Cancer Cell Toxicity qHTS against the NCATS CANVASS Library (AID 1347348); further: nearly all actives have a fitted effect of over 55% in size; further: potency means the concentration at half of the fitted maximal effect
Procedure, shortened: as §1

[8] = COV-362 Cancer Cell Toxicity qHTS against the NCATS CANVASS Library (AID 1347352); further: potency means the concentration at half of the fitted maximal effect
Procedure, shortened: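 Cells were seeded at 1000 per well and allowed to settle 4 hours at 37 degrees C before pin transfer of compounds as an 11-point series. Viability was read by CellTiter-Glo luminescence after 72 hours' exposure.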

[9] = MCF7 Cancer Cell Toxicity qHTS against the NCATS CANVASS Library (AID 1347369); further: potency means the concentration at half of the fitted maximal effect
Procedure, shortened: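 MCF7, 500 cells/well; cpds 11-pt qHTS; 72 hr, 37C/5% CO2; CellTiterGlo ATP luminescence.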

[10] = qHTS for Activators of p53 Stress Response Pathway screened against the NCATS CANVASS Library (AID 1347388)
Procedure, shortened: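 p53RE-bla HCT-116 cells (4000/well) were pre-incubated for 5 h, then treated with compound (11 points) for 16 h at 37C. After 2 h with CCF4, the 460/530 nm ratio gave reporter activation; CellTiter-Glo measured viability.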

[11] = Vero-766 cells viability qHTS against the NCATS CANVASS Library: Counterscreen for Zika virus inhibition assay (AID 1347394); further: nearly all actives have a fitted effect of over 60% in size; further: potency means the concentration at half of the fitted maximal effect
Procedure, shortened: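 Uninfected Vero 766 (African green monkey) cells, 1000/well, attached overnight, then exposed 72 h at 37C to compounds (11-point qHTS). Viability read by CellTiter-Glo luminescence; media-only wells served as 100% inhibition.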

[12] = Cytotoxicity counterscreen for inhibitors of SARS-CoV-2 cell entry (AID 1645845; calls by dose curve; further: nearly all actives have a fitted effect of over 50% in size; further: potency means the concentration at half of the fitted maximal effect); conditions: outcome: dose series up to 57.1 µM unless noted
Procedure, shortened: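 HEK293-ACE2 cells (Expi293F stably expressing human ACE2) seeded overnight, then compound for 1 h plus 48 h at 37C. Viability as ATP content by luminescence; normalized to wells with cells and media-only wells.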

[13] = Primary qHTS to identify inhibitors of SARS-CoV-2 cell entry (AID 1645846; calls by dose curve; further: nearly all actives have a fitted effect of over 45% in size; further: potency means the concentration at half of the fitted maximal effect); conditions: SARS-CoV-2 pseudovirus cell entry assay, luminescence; activity change, negative = inhibition: at 57.1 µM (top of the series) unless noted
Procedure, shortened: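 Luminescence readout (Bright-Glo luciferase) 48 h after pseudoparticle addition. HEK293-ACE2 cells, 1500/well; compound pre-incubation 1 h; Normalized to spike PP and bald PP.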

[14] = Primary qHTS for inhibitors of nuclear receptor binding SET domain protein 2 (NSD2) in an isogenic RCH-ACV NSD2 p.E1099K mutant (9B) (AID 1645876); further: nearly all actives have a fitted effect of over 70% in size; further: potency means the concentration at half of the fitted maximal effect
[15] = Primary qHTS for inhibitors of nuclear receptor binding SET domain protein 2 (NSD2) in an RCH-ACV wild type WT cells (2C) (AID 1645877); further: nearly all actives have a fitted effect of over 70% in size; further: potency means the concentration at half of the fitted maximal effect

Compound: C/C=C1/CN2C3CC1C1=CCC(=O)N4c5ccccc5[C@@]3(C[C@@H]2C2=C[C@H]3C5CC6N(CC[C@@]67c6ccccc6N(C2=O)[C@@H]37)C/C5=C/C)[C@H]14 (stereo not given in full)
- Potency [1]: inactive
- Potency [2]: 13200 nM (active)
- Potency [3]: 20900 nM (active)
- Potency [4]: 14800 nM (active)
- Potency [5]: 43100 nM (active)
- Potency [6]: 7410 nM (active)

Compound: C[C@]12CCC3[C@@H](CC[C@@H]4C[C@@H](O)CC[C@]34CO)[C@@]1(O)CC[C@@H]2C1=CC(=O)OC1 (stereo not given in full)
- Potency [7]: 2360 nM (active)
- Potency [8]: 1880 nM (active)
- Potency [2]: 2960 nM (active)
- Potency [3]: 1480 nM (active)
- Potency [9]: 1170 nM (active)
- Potency [4]: 4170 nM (active)
- Potency [10]: inactive
- Potency [5]: 7670 nM (active)
- Potency [6]: inactive
- Potency [11]: 11700 nM (active)

Compound: CC[C@]12C=CCN3CC[C@]4(C(=C(C(=O)OC)C1)Nc1ccccc14)[C@@H]32
- Potency [1]: inactive
- Potency [7]: inactive
- Potency [8]: inactive
- Potency [2]: inactive
- Potency [9]: inactive
- Potency [10]: inactive
- Potency [5]: inactive
- Potency [6]: inactive
- Potency [11]: inactive

Compound: CO[C@H]1C[C@H](O[C@H]2[C@@H](O)C[C@H](O[C@H]3CC[C@]4(C=O)[C@H]5CC[C@]6(C)C(C7=CC(=O)OC7)CC[C@]6(O)[C@@H]5CC[C@]4(O)C3)O[C@@H]2C)O[C@H](C)[C@H]1O[C@H]1C[C@@H](OC)[C@@H](O[C@@H]2O[C@H](CO)[C@@H](O)[C@H](O)[C@H]2O)[C@@H](C)O1 (stereo not given in full)
- Potency [1]: 265 nM (active)
- Potency [7]: inactive
- Potency [8]: 374 nM (active)
- Potency [2]: 83.3 nM (active)
- Potency [3]: 148 nM (active)
- Potency [9]: 166 nM (active)
- Potency [4]: 660 nM (active)
- Potency [5]: 767 nM (active)
- Potency [6]: inactive

Compound: c1ccc2nc3c(cc2c1)[nH]c1ccccc13
- Potency [1]: inactive
- Potency [8]: inactive
- Potency [9]: inactive
- Potency [4]: inactive
- Potency [10]: inactive
- Potency [5]: inactive
- Potency [6]: 16600 nM (active)
- Potency [11]: inactive

Compound: C=CC(C)(C)[C@@]12C[C@H]3C(=O)N/C(=C\c4cnc[nH]4)C(=O)N3[C@@H]1Nc1ccccc12
- Potency [1]: inactive
- Potency [7]: inactive
- Potency [8]: inactive
- Potency [2]: inactive
- Potency [3]: inactive
- Potency [9]: inactive
- Potency [4]: inactive
- Potency [10]: inactive
- Potency [5]: inactive
- Potency [11]: inactive

Compound: CC[C@H](C)[C@H]1NC(=O)[C@@H](NC(=O)C(C)[C@H](O)C(C)C)[C@@H](C)OC(=O)C2COC(=O)CNC(=O)/C=C\[C@]3(CO3)[C@@H](C)Oc3ccc(cc3)[C@H](NC1=O)C(=O)N(C)C(Cc1ccccc1)C(=O)NC(C(C)O)C(=O)N2 (stereo not given in full) (X2-T[d(aIle)][X3][ξNMeF][ξT][ξS]; ester 1-C; linker 3-6 via G)
- Potency [1]: inactive
- Potency [7]: inactive
- Potency [8]: inactive
- Potency [2]: inactive
- Potency [9]: inactive
- Potency [4]: inactive
- Potency [10]: inactive
- Potency [6]: inactive
- Potency [11]: inactive

Compound: C=C[C@H]1CN2CCC1C[C@@H]2[C@@H](O)c1ccnc2ccccc12 (stereo not given in full)
- Potency [12]: inactive
- activity change, negative = inhibition [13]: -29.6%
- Potency [14]: inactive
- Potency [15]: inactive

Compound: COc1cc(C)[nH]c(=O)c1CNC(=O)c1c(C)n([C@H](C)C2CCN(CC(F)(F)F)CC2)c2ccccc12
- Potency [12]: inactive
- activity change, negative = inhibition [13]: 4.42%
- Potency [15]: inactive

Compound: O=C(CBr)N1CC([N+](=O)[O-])([N+](=O)[O-])C1
- Potency [12]: inactive
- activity change, negative = inhibition [13]: -11.3% [at 114 µM]

Compound: C[C@]12COC(=O)C[C@@H]1CC[C@@H]1[C@@H]2CC[C@@]2(C)[C@H]1CC[C@]2(C)O
- Potency [12]: inactive
- activity change, negative = inhibition [13]: -8.16%

Compound: COC12C(COC(N)=O)C3=C(C(=O)C(C)=C(N)C3=O)N1CC1C2N1C (stereo not given)
- Potency [12]: inactive
- Potency [14]: 1660 nM (active)
- Potency [15]: 1050 nM (active)

Compound: CC(C)[C@]12O[C@H]1[C@@H]1O[C@@]13[C@@]1(C)CCC4=C(COC4=O)[C@@H]1C[C@@H]1O[C@@]13C2=O
- Potency [12]: inactive
- activity change, negative = inhibition [13]: -93.1%
- Potency [14]: 37.2 nM (active)
- Potency [15]: 33.2 nM (active)

Compound: C[C@@H](C1CC[C@@]2(O)C3=CC(=O)[C@@H]4C[C@@H](O)[C@@H](O)C[C@]4(C)[C@H]3CC[C@]12C)[C@H](O)CCC(C)(C)O (stereo not given in full)
- Potency [12]: inactive
- activity change, negative = inhibition [13]: -30.2%
- Potency [14]: inactive
- Potency [15]: inactive

Compound: CO[C@H]1CCC(O[C@H]2C[C@H]([C@]3(C)CC[C@]4(C[C@H](O)[C@@H](C)[C@@H]([C@@H](C)/C=C(\C)C(=O)[C@H](C)C[C@H](C)C(=O)O)O4)O3)O[C@]3(O[C@@H]([C@H]4O[C@@](O)(CO)[C@H](C)C[C@@H]4C)C[C@@H]3C)[C@@H]2C)O[C@@H]1C (stereo not given in full)
- Potency [14]: 209 nM (active)

Compound: CC(C)(O)/C=C\C(=O)[C@](C)(O)[C@H]1[C@H](O)C[C@]2(C)[C@@H]3CC=C4[C@@H](C=C(O)C(=O)C4(C)C)[C@]3(C)C(=O)C[C@@]12C
- Potency [13]: 794 nM (active)
- Potency [14]: 52.5 nM (active)
- Potency [15]: 46.8 nM (active)

Compound: Cc1c(N)nc([C@H](CC(N)=O)NC[C@@H](N)C(N)=O)nc1C(=O)N[C@H](C(=O)N[C@@H](C)[C@H](O)[C@@H](C)C(=O)N[C@@H](C(=O)NCCc1nc(-c2nc(C(=O)NCCC[S+](C)C)cs2)cs1)[C@@H](C)O)C(O[C@H]1O[C@H](CO)[C@H](O)[C@@H](O)[C@H]1O[C@H]1O[C@H](CO)[C@@H](O)[C@H](OC(N)=O)[C@@H]1O)c1cnc[nH]1 (stereo not given in full)
- Potency [12]: inactive
- Potency [13]: 1120 nM (active)
- activity change, negative = inhibition [13]: -97.2%
- Potency [14]: inactive

Compound: C[C@@]12OC(=O)[C@]1([C@@H](O)[C@@H]1C=CCCC1)NC(=O)[C@@H]2CCCl
- activity change, negative = inhibition [13]: -97.7%
- Potency [14]: 118 nM (active)
- Potency [15]: 105 nM (active)

Compound: COC(=O)[C@@]12OC[C@]34[C@H]([C@@H](O)[C@@H]1O)[C@@]1(C)CC(=O)C(O)=C(C)[C@@H]1C[C@H]3OC(=O)[C@H](OC(=O)/C=C(\C)C(C)C)[C@@H]24
- activity change, negative = inhibition [13]: -94.1%
- Potency [14]: 296 nM (active)
- Potency [15]: 235 nM (active)

Compound: C=C(C)[C@@H]1CCC(C)=C[C@H]1c1c(O)cc(CCCCC)cc1O
- Potency [12]: inactive
- Potency [14]: 18600 nM (active)
- Potency [15]: 20900 nM (active)

Compound: Cn1c(COP(=O)(NCCBr)NCCBr)cnc1[N+](=O)[O-]
- Potency [12]: inactive
- activity change, negative = inhibition [13]: -15%
- Potency [15]: 18600 nM (active)

Compound: CC(=O)OC[C@H]1O[C@@H]([S-])[C@H](OC(C)=O)[C@@H](OC(C)=O)[C@@H]1OC(C)=O.CC[PH+](CC)CC.[Au]
- Potency [12]: 3160 nM (active)
- Potency [13]: 1260 nM (active)
- Potency [14]: 742 nM (active)
- Potency [15]: 742 nM (active)

Compound: COC[C@H]1OC(=O)c2coc3c2[C@@]1(C)C1=C(C3=O)[C@@H]2CC[C@H](O)[C@@]2(C)C[C@H]1OC(C)=O
- Potency [12]: inactive
- Potency [14]: 13200 nM (active)
- Potency [15]: 11800 nM (active)
